# PubChem BioAssay AID602292 (National Center for Advancing Translational Sciences (NCATS), 2012)
# In all, about 1,300 compounds went through this assay and about 380 (29%) were called active. Another 37% or so got no clear call; they are omitted. Calls come from the whole dose curve; as a rule, active = well fitted inhibition curve with a large enough effect; inconclusive = small, poorly fitted or top-dose-only effect; inactive = flat fitted curve, though single readings scatter. The list shows a part of the results. A call without a number means that no potency is given here.
# Biological target: Thyrotropin receptor (Homo sapiens) (UniProt P16473)
# Sequence (P16473 whole entry, looked up): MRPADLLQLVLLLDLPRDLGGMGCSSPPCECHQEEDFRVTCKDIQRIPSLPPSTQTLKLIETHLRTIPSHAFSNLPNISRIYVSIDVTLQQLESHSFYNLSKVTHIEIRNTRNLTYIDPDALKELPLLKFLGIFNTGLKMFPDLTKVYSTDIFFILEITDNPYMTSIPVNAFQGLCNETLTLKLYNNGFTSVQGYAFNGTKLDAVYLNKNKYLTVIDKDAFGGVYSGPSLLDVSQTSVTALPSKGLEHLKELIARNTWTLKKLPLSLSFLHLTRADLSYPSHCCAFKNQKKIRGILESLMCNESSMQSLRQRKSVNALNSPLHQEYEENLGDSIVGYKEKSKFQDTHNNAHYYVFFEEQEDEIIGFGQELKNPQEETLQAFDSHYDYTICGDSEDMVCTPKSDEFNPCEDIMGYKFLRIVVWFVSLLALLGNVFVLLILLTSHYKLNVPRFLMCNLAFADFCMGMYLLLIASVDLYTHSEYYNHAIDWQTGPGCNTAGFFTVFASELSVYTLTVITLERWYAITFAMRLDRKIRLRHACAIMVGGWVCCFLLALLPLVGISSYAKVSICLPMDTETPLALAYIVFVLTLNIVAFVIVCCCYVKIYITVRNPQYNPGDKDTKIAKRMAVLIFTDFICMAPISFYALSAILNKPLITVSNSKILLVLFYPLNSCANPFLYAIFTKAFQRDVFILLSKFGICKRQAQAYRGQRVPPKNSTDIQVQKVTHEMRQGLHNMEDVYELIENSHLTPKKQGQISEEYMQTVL
# Assay: qHTS for antagonists of the Thyroid Stimulation Hormone Receptor: Hit Validation in Primary Screen; note: nearly all actives have a fitted effect of over 80% in size
# Details: TSHR-expressing cells, cAMP antagonist mode; series mostly up to 58 µM
# From the text: The thyroid-stimulating hormone receptor (TSHR) is a member of the 7 trans-membrane-spanning receptor (7TMR) family of cell surface receptors. TSHR-mediated hyperthyroidism is important in thyroid pathology. The development of small molecule antagonists of TSHR may lead to therapeutic approaches for TSHR-mediated hyperthyroidism caused by constitutively activating mutations or stimulating auto-antibodies associated with Graves' disease. Graves' disease is the leading cause of hyperthyroidism and is caused by autoantibodies that stimulate TSHR (TsAbs) causing thyroid growth and unregulated overproduction of thyroid hormones and existing treatments have liabilities (agranulocytosis). In addition, TSHRs are known to be expressed in multiple extrathyroidal tissues including bone, brain, kidney, testis, fat and cells of the immune system but the role of the TSHR in these tissues is not clear. Therefore, TSHR antagonists/inverse agonists could be used as probes of extrathyroidal TSHR function. Finally, TSHR inverse agonists, which are a subclass of antagonists that inhibit agonist-independent (or basal or constitutive) TSHR signaling, could be used to inhibit TSH-independent signaling in patients with recurrent or metastatic thyroid cancer who are receiving thyroid hormone to suppress TSH.
# In collaboration between scientist from the NCGC and the NIDDK, a miniaturized HTRF high-throughput screen was developed. It's a cell based assay, where an anti cAMP antibody contains a fluorescent cryptate tag (excitation 337 nm; emission 620 nm) and the acceptor is cAMP-d2 (excitation 620 nm; emission 665 nm). When antibody and cAMP-d2 interact and are excited by a 337 nm light, a FRET occurs resulting in emission at 665 nm. The assay is competition between cAMP-d2 and cAMP (from the cell lysate). The homogeneous protocol allows for one step dispense after stimulation that is automation friendly. This is a hit validation assay using the primary screen format.
# NIH Chemical Genomics Center [NCGC]
# NIH Molecular Libraries Probe Centers Network [MLPCN]
# Assay Provider: Marvin Gershengorn, NIDDK
# 1. 3ul of 200 TSHR freshly harvested cells/well are dispensed into a 1536 TC-treated white solid bottom plate.
# 2. Through pintool addition, 23nl of compounds and control in 100% DMSO are added to the plate.
# 3. Then 1ul of EC80 TSH (4nM final) is added to the plate.
# 4. Assay is incubated at 37 deg C for 2 hours.
# 5. 2ul of cAMP antibody diluted 1:20 in lysis buffer is added.
# 6. Immediately following, 2ul of d2 diluted 1:20 in HBSS is added seperately.
# 7. The assay is incubated for 30 minutes at ambient room temperature.
# 8. The result is obtained by using a ViewLux read-out with HTRF settings.
# Potency is the fitted concentration of half-maximal effect.
row,Structure (SMILES),Potency
1,CC1=C/C(=N\OS(=O)(=O)c2ccccc2)C(C)=CC1=O,4.78 µM (active)
2,CC1=C(C(=O)N2CCCC(N3CCN(c4ccccc4C)CC3)C2)OCCO1 (configuration not stated),inactive
3,CCOC(=O)Cc1csc(NC(=O)COc2ccc(N(C)S(=O)(=O)c3cccs3)cc2)n1,23.9 µM (active)
4,CC(Sc1nn(-c2ccc(F)cc2)c(=S)s1)C(=O)c1c(N)n(C)c(=O)n(C)c1=O (configuration not stated),37.9 µM (active)
5,Cc1cccc(C)c1OCCCn1ccnc1,inactive
6,CC(=O)N1c2ccc(S(=O)(=O)N(C)CC(=O)N(C)Cc3ccccc3)cc2CC1C (configuration not stated),inactive
7,O=[N+]([O-])c1c(NCCO)cc(Sc2nc3ccccc3s2)c2nonc12,23.9 µM (active)
8,O=[N+]([O-])c1ccc(S(=O)(=O)c2ccccc2)nc1,37.9 µM (active)
9,COCCNC(=O)CN1C(=O)c2cccc3cccc1c23,inactive
10,O=C(Nc1cccc(S(=O)(=O)Nc2ccc(Cl)cc2)c1)c1ccc2c(c1)OCCO2,16.9 µM (active)
11,CC(=O)Nc1nc(C)c(Oc2ccc(C)cc2)c(=O)[nH]1,inactive
12,O=C(Nc1cc(S(=O)(=O)N2CCCCC2)ccc1Cl)c1ccccc1NS(=O)(=O)c1ccc(F)cc1,7.57 µM (active)
13,O=[N+]([O-])c1ccc(NC(=S)NCc2ccc(F)cc2)cc1,9.53 µM (active)
14,N#CC(C#N)=NNc1ccc(S(=O)(=O)N2CCCCC2)cc1,3.01 µM (active)
15,O=[N+]([O-])c1cc(Br)c(O)c(/C=N/Nc2nc3ccccc3s2)c1,2.39 µM (active)
16,CC1CCN(CCCNC(=O)CN2C(=O)CSc3ccc(S(=O)(=O)N4CCOCC4)cc32)CC1,inactive
17,O=C(CSc1ccc(F)cc1)N1CCC(c2nc3ccccc3s2)CC1,37.9 µM (active)
18,CCN1C(=NCc2ccc(OC)cc2)N[C@@H](CCc2ccccc2)[C@H](C(=O)NCc2ccc(OC)cc2)[C@H]1C,inactive
19,O=C(NCc1cccnc1)c1nc(-c2ccccc2)n(-c2ccccc2)n1,inactive
20,COc1cc(C(=O)N/N=C/c2cn(Cc3ccccc3)c3ccccc23)ccc1O,inactive
21,CCCn1c(=O)c2[nH]c(C3CCCC3)nc2n(CCC)c1=O,inactive

row,Structure (SMILES),Potency
1,CCN(c1ccc(OC)cc1)S(=O)(=O)c1cc(-c2cc(C)no2)ccc1C(C)C,inactive
2,Cc1nnc(Sc2cc(NCCCO)c([N+](=O)[O-])c3nonc23)s1,33.8 µM (active)
3,N#CC1=C(C2CC2)CC(c2ccccc2)C(C#N)=C1N (configuration not stated),inactive
4,Cc1ccc(-c2cnc(C3CC3)o2)cc1S(=O)(=O)Nc1ccccc1,30.1 µM (active)
5,CCOc1ccc(CCNC(=O)c2ccc3c(=O)[nH]c4c(C(=O)NC(C)C)sc(=S)n4c3c2)cc1,6.01 µM (active)
6,Cc1ccccc1C(=O)Nc1nnc(SCC(=O)NC2CC2)s1,inactive
7,Cc1ccc(-c2nc3ccc(C(=O)O)cc3nc2-c2ccc(C)cc2)cc1,23.9 µM (active)
8,CCC(C)NC(=O)CN1C(=O)CSc2ccc(S(=O)(=O)N3CCCC3)cc21 (configuration not stated),inactive
9,Nc1ccn(Cc2ccccc2F)n1,inactive
10,Clc1c(CSc2nc3ccccc3o2)nc2ccccn12,23.9 µM (active)
11,CC(=O)c1cccc(NC(=O)c2sc3nc4n(c(=O)c3c2C)CCCC4)c1,inactive
12,COc1ccc(-c2cc3c(=O)n(CC(=O)NCc4cccnc4)nc(C)n3n2)cc1,inactive
13,Cc1nn(S(=O)(=O)c2ccc(F)cc2)c(C)c1S(=O)(=O)N1CCOCC1,inactive
14,Brc1ccc(-c2nnc(-c3cccc(Br)c3)o2)cc1,inactive
15,CCC(=O)NC1=C(Cl)C(=O)C(NC(=O)CC)=C(Cl)C1=O,30.1 µM (active)
16,O=S(=O)(Nc1ccc2cn[nH]c2c1)c1cc(Br)ccc1Br,21.3 µM (active)
17,CS(=O)(=O)N(Cc1ccccc1)c1ccc(C(=O)N2CCN(c3cccc(Cl)c3)CC2)cc1,inactive
18,O=c1/c(=C/c2ccc(O)c([N+](=O)[O-])c2)sc2nc3ccccc3n12,3.79 µM (active)
19,Cc1ccc(Nc2cc(C)nc3ccc(C)cc23)cc1,inactive
20,O=c1[nH]c(=S)[nH]c2c1CN(Cc1ccc(F)cc1)CC2,inactive
21,O=C(O)c1nn(CC(=O)N2CCN(c3ncc(C(F)(F)F)cc3Cl)CC2)c(=O)c2ccccc12,21.3 µM (active)

row,Structure (SMILES),Potency
1,COc1ccc(-c2nnc(CSc3nc4ccccc4c(=O)n3CC3CCCO3)o2)cc1OC (configuration not stated),inactive
2,O=C(Nc1nc2ccc(F)cc2s1)C1CCN(S(=O)(=O)c2cc([N+](=O)[O-])ccc2Cl)CC1,19 µM (active)
3,CC(C)(C)OC(=O)NCCCCCc1cn([C@@H](CO)C(=O)NCCCCCCCCCCC(=O)N2CCN(C(=O)OC(C)(C)C)CC2)nn1,16.9 µM (active)
4,COc1ccc(CNC(=O)CCS(=O)(=O)c2cc3c(cc2Cl)NC(=O)CO3)cc1,inactive
5,COc1ccc(C2c3ccc(O)cc3Oc3ncn(Cc4ccco4)c(=N)c32)cc1 (configuration not stated),inactive
6,COc1ccccc1N1CCN(C(=O)CCC(=O)N2CCN(c3ccc(F)cc3)CC2)CC1,inactive
7,Cc1cccc(/C=C/C(=O)c2cc(Br)ccc(=O)c2O)c1,15.1 µM (active)
8,COc1ccc(CN2CCCN(C)CC2)c(OC)c1C,inactive
9,Cc1nc2ccccc2n1CC(=O)N/N=C\C=C\c1ccccc1,inactive
10,O=C(NN=C1CCCC1)c1cc(Cl)cc(Cl)c1O,inactive
11,CCc1cc(CNC(=O)CC2C(=O)NCCN2Cc2ccc(-c3ccccc3)cc2)on1 (configuration not stated),inactive
12,O=C(CSc1ccccn1)Nc1cccc2ccccc12,inactive
13,CCN(c1ccccc1)S(=O)(=O)c1ccc(NCC2COc3ccccc3O2)nc1 (configuration not stated),inactive
14,CC(C)C(=O)Nc1c(-c2ccc(Cl)cc2)c(=O)c2ccccc2n1C,inactive
15,CC1CCC(C(C)C)C(OC(=O)Cn2c(-c3ccccc3)[n+](C)c3ccccc32)C1 (configuration not stated),30.1 µM (active)
16,COC(=O)Cc1c(C)[nH]n(-c2cc(Cl)cc(Cl)c2)c1=O,inactive
17,COc1ccc(NS(=O)(=O)c2cc(-c3cnc(C4CC4)o3)ccc2C)cc1,26.9 µM (active)
18,COc1ccc(/C=N/n2c(C)nnc2C)c(OC)c1OC,inactive
19,COc1ccc(NC(=O)Cc2nc3ccccc3[nH]2)cc1,inactive
20,Cc1ccc(CNC(=O)CSc2nnc3c(n2)[nH]c2ccccc23)cc1,inactive
